{"source": "PubChem BioAssay (EPA / NIEHS)", "key": {"[1]": {"assay": "CCTE_Mundy_HCI_hNP1_Casp3_7: CCTE's Caspase-Glo 3/7 Assay in human neuroprogenitor cells for Apoptosis, Mundy Lab (AID 2284240)", "in_short": "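Neuroepithelial-lineage stem cells from WA09 embryonic cells were treated with chemicals after 40–44 h of culture. Twenty-four hours later, caspase-3/7 activation was detected luminescently after a 30 min room-temperature reagent step, with DMSO as baseline.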"}, "[2]": {"read-out": "Collagen III, COL3A1 (gene 1281)", "assay": "BSK_MyoF_CollagenIII: BioMAP Diversity Plus: MyoF Assay for Collagen III Biomarker Activity (AID 2284239)", "conditions": "primary human lung fibroblasts", "procedure": "(§1) BSK_MyoF is a cell-based, multiplexed-readout assay that uses lung fibroblasts, […], with measurements taken at 24 hours after chemical dosing in a microplate: 96-well plate.BSK_MyoF_CollagenIII is an assay component measured in the BSK_MyoF assay. It measures Collagen III antibody related to regulation of gene expression using ELISA technology.Data from the assay component BSK_MyoF_CollagenIII was analyzed at the endpoint, BSK_MyoF_CollagenIII, in the positive analysis fitting direction relative to DMSO as the negative control and baseline of activity. Using a type of binding reporter, gain or loss-of-signal activity can be used to understand protein changes. […]\n(§2) The levels of cell surface (or secreted, indicated by the prefix \"s\") biomarker endpoints were measured by ELISA. Overt cytotoxicity to cells in confluent adherent cultures (all systems other than the BT system) was assessed by measuring total protein levels using sulforhodamine B (SRB) staining in parallel cultures at the time of biomarker measurements, indicated as SRB endpoints. For proliferation assays for adherent cell types, individual cell types are cultured at sub-confluence and relative cell numbers quantified by SRB staining at time points optimized for each system (48 h: 3C and CASM3C systems; 72 h: BT and HDF3CGF systems; 96 h: SAg system). […] Plates were read after 6 h."}, "[3]": {"read-out": "Interleukin 17F (IL17F), IL17F (gene 112744)", "assay": "BSK_BT_xIL17F: BioMAP Diversity Plus: BT Assay for Interleukin 17F (IL17F) Biomarker Activity (AID 2284243)", "conditions": "primary human B cells with PBMC", "in_short": "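Human B cells co-cultured with PBMC; secreted IL-17F quantified by LumineX xMAP 24 hours after chemical dosing. Activity fitted in the positive direction against DMSO negative control as baseline.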"}, "[4]": {"read-out": "Actin alpha 1 (ACTA1), ACTA1 (gene 58)", "assay": "BSK_MyoF_ACTA1: BioMAP Diversity Plus: MyoF Assay for Actin alpha 1 (ACTA1) Biomarker Activity (AID 2284244)", "conditions": "primary human lung fibroblasts", "in_short": "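Measured by ELISA: alpha-smooth muscle actin in human primary lung fibroblasts 24 h after dosing, with DMSO as baseline and upward signal change as the fitted direction.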"}, "[5]": {"read-out": "Interleukin 2 (IL2), IL2 (gene 3558)", "assay": "BSK_BT_xIL2: BioMAP Diversity Plus: BT Assay for Interleukin 2 (IL2) Biomarker Activity (AID 2284245)", "conditions": "primary human B cells with PBMC", "in_short": "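Secreted interleukin-2 from human B cell/PBMC co-cultures, measured 24 h post-dosing by Luminex multiplex immunoassay. Upward-direction curve fitting against DMSO baseline.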"}, "[6]": {"read-out": "Basic fibroblast growth factor (bFGF), FGF2 (gene 2247)", "assay": "BSK_MyoF_bFGF: BioMAP Diversity Plus: MyoF Assay for Basic fibroblast growth factor (bFGF) Biomarker Activity (AID 2284246)", "conditions": "primary human lung fibroblasts", "in_short": "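In this multiplexed cell system, lung fibroblasts (human primary) receive test chemical for 24 h before ELISA detection of bFGF; DMSO defines baseline and the analysis direction is positive.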"}, "[7]": {"read-out": "Collagen IV, COL4A1 (gene 1282)", "assay": "BSK_MyoF_CollagenIV: BioMAP Diversity Plus: MyoF Assay for Collagen IV Biomarker Activity (AID 2284247)", "conditions": "primary human lung fibroblasts", "in_short": "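Activity is scored as a signal increase over DMSO in an ELISA for Collagen IV, measured on human lung fibroblasts at 24 h after chemical treatment. Cytotoxicity is checked in parallel cultures by sulforhodamine B total-protein staining.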"}, "[8]": {"read-out": "Plasminogen activator inhibitor-1 (PAI1), SERPINE1 (gene 5054)", "assay": "BSK_MyoF_PAI1: BioMAP Diversity Plus: MyoF Assay for Plasminogen activator inhibitor-1 (PAI1) Biomarker Activity (AID 2284256)", "conditions": "primary human lung fibroblasts", "in_short": "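Human lung fibroblasts (MyoF system) were exposed to test chemicals for 24 h, then PAI-1 was quantified by ELISA. Activity was fitted in the positive (signal-gain) direction relative to DMSO vehicle as baseline.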"}, "[9]": {"read-out": "Interleukin-8 (IL8), CXCL8 (gene 3576)", "assay": "BSK_MyoF_IL8: BioMAP Diversity Plus: MyoF Assay for Interleukin-8 (IL8) Biomarker Activity (AID 2284261)", "conditions": "primary human lung fibroblasts", "procedure": "as §1, with “plate.BSK_MyoF_IL8” for “plate.BSK_MyoF_CollagenIII”, “IL-8” for “Collagen III”, “BSK_MyoF_IL8” for “BSK_MyoF_CollagenIII”, “BSK_MyoF_IL8,” for “BSK_MyoF_CollagenIII,”\nas §2"}, "[10]": {"read-out": "Decorin, DCN (gene 1634)", "assay": "BSK_MyoF_Decorin: BioMAP Diversity Plus: MyoF Assay for Decorin Biomarker Activity (AID 2284265)", "conditions": "primary human lung fibroblasts", "procedure": "as §1, with “plate.BSK_MyoF_Decorin” for “plate.BSK_MyoF_CollagenIII”, “Decorin” for “Collagen III”, “BSK_MyoF_Decorin” for “BSK_MyoF_CollagenIII”, “BSK_MyoF_Decorin,” for “BSK_MyoF_CollagenIII,”\nas §2"}}, "note": "“And” between values parts separate entries of the source, which are not always exact repeats. Identical values can stand only once. Some structures have more than one record in an assay (separate samples or runs), and their calls can disagree. The source made the active and inactive calls. Rule for the calls: active = hit-call score of the fitted dose curve at least 0.9, where 1 is the maximum; inactive = score below 0.9.", "data": [{"smiles": "CN1COCN(Cc2cnc(Cl)s2)C1=N[N+](=O)[O-]", "values": [{"measurement": "outcome", "setting": "[1]", "result": "inactive"}]}, {"smiles": "CCOP(=O)(NC(C)C)Oc1ccc(SC)c(C)c1", "note": "(stereo not drawn)", "values": [{"measurement": "outcome", "setting": "[1]", "result": "inactive"}]}, {"smiles": "COP(=O)(OC)OC(Br)C(Cl)(Cl)Br", "note": "(stereo not drawn)", "values": [{"measurement": "AC50", "setting": "[1]", "result": "11.9 µM (active)"}, {"measurement": "outcome", "setting": "[1]", "result": "inactive"}]}, {"smiles": "CCOP(=S)(OCC)SCCSCC", "values": [{"measurement": "outcome", "setting": "[1]", "result": "inactive"}]}, {"smiles": "COP(=O)(OC)C(O)C(Cl)(Cl)Cl", "note": "(stereo not drawn)", "values": [{"measurement": "AC50", "setting": "[1]", "result": "15.5 µM (active)"}]}, {"smiles": "C[N+]1(C)CCCCC1", "values": [{"measurement": "outcome", "setting": "[1]", "result": "inactive"}]}, {"smiles": "CN(C)[C@@H]1C(=O)C(C(N)=O)=C(O)[C@@]2(O)C(=O)C3=C(O)c4c(O)cccc4[C@@](C)(O)[C@H]3[C@H](O)[C@@H]12", "values": [{"measurement": "outcome", "setting": "[2]", "result": "inactive"}, {"measurement": "AC50", "setting": "[1]", "result": "25.2 µM (active)"}, {"measurement": "outcome", "setting": "[3]", "result": "inactive"}, {"measurement": "outcome", "setting": "[4]", "result": "inactive"}, {"measurement": "outcome", "setting": "[5]", "result": "inactive"}, {"measurement": "outcome", "setting": "[6]", "result": "inactive"}, {"measurement": "outcome", "setting": "[7]", "result": "inactive"}, {"measurement": "outcome", "setting": "[8]", "result": "inactive"}, {"measurement": "outcome", "setting": "[9]", "result": "inactive"}, {"measurement": "outcome", "setting": "[10]", "result": "inactive"}]}, {"smiles": "CCCSP(=O)(OCC)SCCC", "values": [{"measurement": "outcome", "setting": "[1]", "result": "inactive"}]}, {"smiles": "CCOP(=S)(OCC)Oc1ccc([N+](=O)[O-])cc1", "values": [{"measurement": "outcome", "setting": "[1]", "result": "inactive"}]}, {"smiles": "CC1=NNC(=O)N(/N=C/c2cccnc2)C1", "values": [{"measurement": "outcome", "setting": "[1]", "result": "inactive"}]}, {"smiles": "S=C1NCCN1", "values": [{"measurement": "outcome", "setting": "[1]", "result": "inactive"}]}, {"smiles": "CCOP(=O)(SC(C)CC)N1CCSC1=O", "note": "(stereo not drawn)", "values": [{"measurement": "outcome", "setting": "[1]", "result": "inactive"}]}, {"smiles": "CCOP(=S)(OCC)Oc1ccc2c(C)c(Cl)c(=O)oc2c1", "values": [{"measurement": "AC50", "setting": "[1]", "result": "73.8 µM (active)"}]}, {"smiles": "O=[N+]([O-])c1cc(C(F)(F)F)c(Cl)c([N+](=O)[O-])c1Nc1ncc(C(F)(F)F)cc1Cl", "values": [{"measurement": "AC50", "setting": "[2]", "result": "2.72 µM (active)"}, {"measurement": "AC50", "setting": "[1]", "result": "2.95 µM (active)"}, {"measurement": "AC50", "setting": "[3]", "result": "1.35 µM (active)"}, {"measurement": "AC50", "setting": "[4]", "result": "2.27 µM (active)"}, {"measurement": "AC50", "setting": "[5]", "result": "3.34 µM (active)"}, {"measurement": "AC50", "setting": "[6]", "result": "3.75 µM (active)"}, {"measurement": "AC50", "setting": "[7]", "result": "2.27 µM (active)"}, {"measurement": "AC50", "setting": "[8]", "result": "2.2 µM (active)"}, {"measurement": "AC50", "setting": "[9]", "result": "20 µM (active)"}, {"measurement": "AC50", "setting": "[10]", "result": "5.88 µM (active)"}]}, {"smiles": "CC(=NC#N)N(C)Cc1ccc(Cl)nc1", "values": [{"measurement": "outcome", "setting": "[1]", "result": "inactive"}]}, {"smiles": "CC(C)N(C(=O)SCC(Cl)=C(Cl)Cl)C(C)C", "values": [{"measurement": "outcome", "setting": "[1]", "result": "inactive"}]}, {"smiles": "CCCCSP(=O)(SCCCC)SCCCC", "values": [{"measurement": "AC50", "setting": "[1]", "result": "35.8 µM (active) and 32.8 µM (active)"}]}, {"smiles": "CCOP(=S)(OCC)OC(Cl)C(Cl)(Cl)Cl", "note": "(stereo not drawn)", "values": [{"measurement": "AC50", "setting": "[1]", "result": "50.5 µM (active)"}, {"measurement": "outcome", "setting": "[1]", "result": "inactive"}]}, {"smiles": "CON=C(C(=O)OC)c1ccccc1CON=C(C)c1cccc(C(F)(F)F)c1", "values": [{"measurement": "AC50", "setting": "[1]", "result": "50 µM (active)"}]}, {"smiles": "CCOP(=S)(OCC)Oc1cc(C)nc(C(C)C)n1", "values": [{"measurement": "outcome", "setting": "[1]", "result": "inactive"}]}, {"smiles": "CCOC(=O)CC(SP(=O)(OC)OC)C(=O)OCC", "note": "(stereo not drawn)", "values": [{"measurement": "outcome", "setting": "[1]", "result": "inactive"}]}, {"smiles": "CSC1=N[C@@](C)(c2ccccc2)C(=O)N1Nc1ccccc1", "values": [{"measurement": "outcome", "setting": "[1]", "result": "inactive"}]}, {"smiles": "COP(=O)(NC(C)=O)SC", "note": "(stereo not drawn)", "values": [{"measurement": "outcome", "setting": "[1]", "result": "inactive"}]}, {"smiles": "CC[C@H](C)[C@H]1O[C@]2(C=C[C@@H]1C)C[C@@H]1C[C@@H](C/C=C(\\C)[C@@H](O[C@H]3C[C@H](OC)[C@@H](O[C@H]4C[C@H](OC)[C@@H](NC)[C@H](C)O4)[C@H](C)O3)[C@@H](C)/C=C/C=C3\\CO[C@@H]4[C@H](O)C(C)=C[C@@H](C(=O)O1)[C@]34O)O2", "values": [{"measurement": "AC50", "setting": "[1]", "result": "14.3 µM (active) and 3.62 µM (active)"}]}, {"smiles": "CCCSP(=O)(OCC)Oc1ccc(Br)cc1Cl", "note": "(stereo not drawn)", "values": [{"measurement": "outcome", "setting": "[1]", "result": "inactive"}]}, {"smiles": "CCOP(=S)(Oc1cnc(C(C)(C)C)nc1)OC(C)C", "note": "(stereo not drawn)", "values": [{"measurement": "AC50", "setting": "[1]", "result": "91.4 µM (active)"}, {"measurement": "outcome", "setting": "[1]", "result": "inactive"}]}, {"smiles": "CCOP(=O)(OCC)Oc1cc(C)nc(C(C)C)n1", "values": [{"measurement": "outcome", "setting": "[1]", "result": "inactive"}]}]}
